This note sets out measurements from PubChem BioAssay.

SMILES strings stand for the structures. Unmarked numbers belong to inactive results. Active and inactive are the calls of the source. Rule as the data show it, unless noted: active = inhibition above about 30%; inactive = the rest.

In one test the target is Nuclear receptor coactivator 3 (Homo sapiens) (UniProt Q9Y6Q9). Description: SRC3 coactivator transcriptional activity inhibitors, confirmation, cell-based, luminescence, quadruplicate (AID 588792;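 active = mean inhibition over 43.08%, the solvent-only control mean plus 3 SD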;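 also: 0% = DMSO treated cells and 100% = gossypol at 36 µM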). The note with it: HEK293 GAL4-SRC3 luciferase reporter, at 3.6 µM, hits give high values.
Chain of Nuclear receptor coactivator 3 (Homo sapiens) (Q9Y6Q9 whole entry, looked up, the tested form may be a part): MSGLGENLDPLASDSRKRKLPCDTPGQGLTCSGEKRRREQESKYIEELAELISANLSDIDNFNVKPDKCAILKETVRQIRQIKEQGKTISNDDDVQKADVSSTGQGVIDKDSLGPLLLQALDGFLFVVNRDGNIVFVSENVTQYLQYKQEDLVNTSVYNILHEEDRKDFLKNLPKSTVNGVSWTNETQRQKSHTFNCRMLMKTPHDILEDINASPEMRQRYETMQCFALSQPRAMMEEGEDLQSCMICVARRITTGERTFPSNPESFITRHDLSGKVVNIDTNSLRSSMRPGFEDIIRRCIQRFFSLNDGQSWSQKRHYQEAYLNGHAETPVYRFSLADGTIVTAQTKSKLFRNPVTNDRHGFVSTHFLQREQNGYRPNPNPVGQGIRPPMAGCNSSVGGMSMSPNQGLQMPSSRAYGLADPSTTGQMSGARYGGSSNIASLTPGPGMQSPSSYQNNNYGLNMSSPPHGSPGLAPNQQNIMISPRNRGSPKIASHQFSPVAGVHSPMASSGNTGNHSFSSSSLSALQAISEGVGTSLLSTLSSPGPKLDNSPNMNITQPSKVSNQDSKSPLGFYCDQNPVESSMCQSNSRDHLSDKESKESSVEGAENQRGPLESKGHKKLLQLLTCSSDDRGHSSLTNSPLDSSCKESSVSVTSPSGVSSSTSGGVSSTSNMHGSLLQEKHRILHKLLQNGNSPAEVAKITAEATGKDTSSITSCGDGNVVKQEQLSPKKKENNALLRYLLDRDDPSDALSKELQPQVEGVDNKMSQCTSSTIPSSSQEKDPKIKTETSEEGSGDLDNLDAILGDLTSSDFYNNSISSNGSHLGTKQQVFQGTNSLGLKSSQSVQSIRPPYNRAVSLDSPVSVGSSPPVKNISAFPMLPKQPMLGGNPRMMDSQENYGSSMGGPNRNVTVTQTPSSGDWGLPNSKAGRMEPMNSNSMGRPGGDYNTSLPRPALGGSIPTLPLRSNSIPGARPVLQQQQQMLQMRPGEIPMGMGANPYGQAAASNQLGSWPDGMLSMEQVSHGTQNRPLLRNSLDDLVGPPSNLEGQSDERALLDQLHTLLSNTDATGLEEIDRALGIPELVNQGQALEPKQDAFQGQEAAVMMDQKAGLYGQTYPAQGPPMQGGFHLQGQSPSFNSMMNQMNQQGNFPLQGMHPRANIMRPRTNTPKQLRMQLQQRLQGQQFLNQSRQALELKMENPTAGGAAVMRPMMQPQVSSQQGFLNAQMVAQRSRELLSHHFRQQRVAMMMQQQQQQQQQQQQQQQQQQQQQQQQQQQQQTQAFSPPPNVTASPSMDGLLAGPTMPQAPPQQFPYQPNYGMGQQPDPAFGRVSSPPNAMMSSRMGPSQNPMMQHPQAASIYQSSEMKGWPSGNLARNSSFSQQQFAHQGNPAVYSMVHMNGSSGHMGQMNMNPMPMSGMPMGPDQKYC
As for `CCOC(=O)C1CCCN(c2c(NCCCN(C)c3ccccc3)c(=O)c2=O)C1` (stereo not given), the inhibition was -9.14%.

As to `CCN(CC)C(=O)c1[nH]cnc1C(=O)N[C@@H](CCCCNC(=O)OC(C)(C)C)C(=O)OC(C)(C)C`, the inhibition was 3.8%.

Take `COc1ccc(OCc2nn3c(-c4ccco4)nnc3s2)cc1`: the inhibition is -8.03%.

Turning to `O=C1N=c2ccccc2=C1c1sc(=O)[nH]c1O`, the inhibition is -3.29%.

As for `NCCCn1c(C(=O)c2cc(Cl)c(N)c(Cl)c2)c2ccc([N+](=O)[O-])cc2[n+]1[O-]`, the inhibition is 26.8%.

Regarding `CC(C)COc1ccc(C(=O)Nc2sc3c(c2C(=O)O)CC(C)(C)OC3)cc1`, the inhibition was 45.4% (active).

On to `Cc1ccc(NC(=O)C2CCN(c3ncnc4c3nc3n4CCCCC3)CC2)cc1Cl`, for which the inhibition is -20.6%.

For `Cc1cc(C(=O)Nc2ccncc2)c(C)o1`, the inhibition is 8.35%.

On to `Cc1nnnn1/C(=C\c1ccccc1)C(=O)OCC(=O)Nc1cccc(S(=O)(=O)N(C)C)c1`, for which the inhibition was -9.38%.

In a further test the test system is transactivating tegument protein VP16 (Human herpesvirus 1), Gal4-VP16 luciferase reporter. Description: VP16 transactivation inhibitors, counter-screen for SRC3 inhibitor project, cell-based, luminescence, high throughput (AID 588794). Conditions: mammalian cells, VP16-driven luciferase reporter luminescence; at 3.6 µM; hits give high values.
Consider `Cc1ccc2c(c1)c(C)cc[n+]2Cc1ccccc1`, for which the inhibition is 4.92%.

In the case of `CCOC(=O)CC/C(C)=N\N=C1\SC(CC(=O)O)C(=O)N1c1ccccc1` (stereo not given), the inhibition is -4.68%.

Turning to `COc1ccc(-c2nc3c(c(SCC(=O)N4CCOCC4)n2)Cc2c(CO)cnc(C)c2O3)cc1`, the inhibition is -10.4%.

In the case of `Nc1nc2c(F)cccc2s1`, the inhibition was 0.2%.

As for `Cc1cc(C)nc(/N=C(\N)Nc2ccc(OCCC(C)C)cc2)n1`, the inhibition was 23.4%.

`Cc1noc(C)c1CN1C(=O)NC2(CCCCCCC2)C1=O`: the inhibition is -10.4%.

Take `CCOc1ccc(OCC)c(NC(=O)CN(C)S(=O)(=O)c2cccc3nsnc23)c1`: the inhibition is 0.62%.

Turning to `Cc1cccc(OCC(=O)NCC(=O)N/N=C/c2ccc(O)cc2O)c1`, the inhibition is 14%.

As for `CC(=NNC(=O)c1ccncc1)c1ccc2ccccc2c1O`, the inhibition is 32.6% (active).

Take `COc1cccc(C(=O)CC(=O)C(=O)Nc2cccc([N+](=O)[O-])c2C)c1`: the inhibition was -1.84%.

Take `CC1=C/C(=N\OS(=O)(=O)c2ccccc2)C(C)=CC1=O`: the inhibition was 9.07%.

Take `N#Cc1c(NCc2ccccc2)ccnc1Cl`: the inhibition was 15.9%.

Take `C/C(=N\NC(=S)Nc1cc(S(=O)(=O)N2CCOCC2)ccc1Cl)c1ccccc1F`: the inhibition is 28.8%.

Take `CCN1/C(=C/c2cc[n+](C)cc2)C=Cc2cc(C)ccc21`: the inhibition is 70.9% (active).

With `COc1ccc(C)cc1NS(=O)(=O)c1ccc(NC(=O)CN(c2cc([N+](=O)[O-])ccc2C)S(C)(=O)=O)cc1`, the inhibition was -20%.

Turning to `CC(C)OP(=O)(OC(C)C)/C(C=O)=N\Nc1ccc([N+](=O)[O-])cc1`, the inhibition was 2.13%.

In the case of `CCOC(=O)c1cccc(NC(=O)CSc2nc3cccnc3n2C)c1`, the inhibition is 25.1%.

Turning to `O=c1cc(CNc2cc(C(F)(F)F)cc(C(F)(F)F)c2)nc2sccn12`, the inhibition is 3.94%.

Consider `COc1cc(OC)cc(-c2nn[nH]n2)c1`, for which the inhibition is -1.27%.

As to `CCc1ccc(CN(C)C(=O)c2cc(COc3cccc4cnccc34)on2)cc1`, the inhibition is 33.7% (active).

Regarding `O=C(CN1C(=O)c2ccccc2S1(=O)=O)c1ccc(F)cc1`, the inhibition was 17.6%.

For `CCN(c1ccccc1)S(=O)(=O)c1ccc(C(=O)Nc2nnc(-c3ccco3)o2)cc1`, the inhibition was 9.19%.

Consider `C#CCOCCOCCOCCNc1nc(N2CCN(C(=O)Cn3cc(CCCN=C(N)N)nn3)CC2)nc(N2CCN(C(=O)[C@H](C)n3cc(CCCN=C(N)N)nn3)CC2)n1`, for which the inhibition is 0.02%.

Regarding `CCOC(=O)c1c(-c2ccccc2)nnn1-c1nc(OCC)nc(N2CCCCC2)n1`, the inhibition was 0.51%.

For the compound `Cc1cccc(Nc2nc(N)c([N+](=O)[O-])c(N3CC(C)CC(C)C3)n2)c1` (stereo not given), the inhibition is 15.7%.

For the compound `COc1cc(C=CC(=O)c2ccccc2)cc(OC)c1OC`, the inhibition was 30.1% (active).

`COc1cccc(/C=N/NC(=O)C(C)n2nc(C)c([N+](=O)[O-])c2C)c1O` (stereo not given): the inhibition is 27.4%.

Consider `COc1cc(/C=C/c2cc(C(F)(F)F)[nH]c(=O)n2)cc(OC)c1OC`, for which the inhibition is 40.6% (active).

For `CCC1C(=O)NCCN1C(=O)c1ccc2nc(Cc3ccc(OC)cc3)oc2c1` (stereo not given), the inhibition is -0.9%.

In the case of `CCN(CC(=O)Nc1ccccc1C(F)(F)F)C(=O)c1ccc(N2C(=O)CCC2=O)cc1`, the inhibition is 2.68%.

Turning to `CCOC(=O)C1CCCN(c2c(NCCCN(C)c3ccccc3)c(=O)c2=O)C1` (stereo not given), the inhibition was -3.6%.
